Measured values: PubChem BioAssay (Tox21)
Records with an inconclusive call do not appear. A call without a number means that no potency is given here. Calls of active or inactive are those of the source. The call rests on the fitted dose curve; in most records, active means well fitted curve in the direction sought with a large enough effect in the repeat runs; inconclusive means weak or mixed curves; inactive means no such curve, though single readings can be large; an effect the other way counts as inactive or inconclusive.

Tests used:
[1] = target: Voltage-gated inwardly rectifying potassium channel KCNH2 (Homo sapiens) (UniProt Q12809); experiment: Human Ether-a-go-go-Related Gene (hERG) channel small molecule antagonists: fluorescence cell-based qHTS assay (AID 1671200);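 further: hERG-expressing U2OS cells given a thallium stimulus after FluxOR II dye loading; series mostly up to about 77 µM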
Procedure, shortened: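 Kinetic two-minute fluorescence traces, sampled at 1 s, were collected following thallium stimulus of U2OS cells (1000 per well) that had been cultured overnight at 37 C and loaded with FluxOR II.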

[2] = target: Cytochrome P450 3A4 (Homo sapiens) (UniProt P08684); experiment: Cytochrome P450 Family 3 Subfamily A Member 4 (CYP3A4) small molecule antagonists: luciferase reporter qHTS assay (AID 1671201); further: potency means the concentration at half of the fitted maximal effect
Procedure, shortened: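 Proluciferin-to-luciferin conversion by CYP3A4, NADPH-regenerated, 1 h RT; luminescence read as RLU. Ketoconazole as control.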
Further: nearly all actives have a fitted effect of over 50% in size.

Chain of Cytochrome P450 3A4 (Homo sapiens) (P08684 whole entry, looked up): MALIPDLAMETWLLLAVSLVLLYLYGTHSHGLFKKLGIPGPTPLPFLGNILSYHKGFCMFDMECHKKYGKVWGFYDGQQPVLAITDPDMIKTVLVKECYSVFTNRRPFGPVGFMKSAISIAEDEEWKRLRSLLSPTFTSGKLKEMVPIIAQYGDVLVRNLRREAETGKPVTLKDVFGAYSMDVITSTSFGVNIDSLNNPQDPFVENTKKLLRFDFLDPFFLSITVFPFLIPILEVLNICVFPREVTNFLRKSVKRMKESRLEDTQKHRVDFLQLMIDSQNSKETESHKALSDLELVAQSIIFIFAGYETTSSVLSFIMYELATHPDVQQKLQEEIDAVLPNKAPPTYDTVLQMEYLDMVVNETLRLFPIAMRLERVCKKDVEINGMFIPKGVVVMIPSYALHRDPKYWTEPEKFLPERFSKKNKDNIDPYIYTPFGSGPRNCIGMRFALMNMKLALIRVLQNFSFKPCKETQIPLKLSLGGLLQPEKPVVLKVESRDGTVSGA
Chain of Voltage-gated inwardly rectifying potassium channel KCNH2 (Homo sapiens) (Q12809 whole entry, looked up): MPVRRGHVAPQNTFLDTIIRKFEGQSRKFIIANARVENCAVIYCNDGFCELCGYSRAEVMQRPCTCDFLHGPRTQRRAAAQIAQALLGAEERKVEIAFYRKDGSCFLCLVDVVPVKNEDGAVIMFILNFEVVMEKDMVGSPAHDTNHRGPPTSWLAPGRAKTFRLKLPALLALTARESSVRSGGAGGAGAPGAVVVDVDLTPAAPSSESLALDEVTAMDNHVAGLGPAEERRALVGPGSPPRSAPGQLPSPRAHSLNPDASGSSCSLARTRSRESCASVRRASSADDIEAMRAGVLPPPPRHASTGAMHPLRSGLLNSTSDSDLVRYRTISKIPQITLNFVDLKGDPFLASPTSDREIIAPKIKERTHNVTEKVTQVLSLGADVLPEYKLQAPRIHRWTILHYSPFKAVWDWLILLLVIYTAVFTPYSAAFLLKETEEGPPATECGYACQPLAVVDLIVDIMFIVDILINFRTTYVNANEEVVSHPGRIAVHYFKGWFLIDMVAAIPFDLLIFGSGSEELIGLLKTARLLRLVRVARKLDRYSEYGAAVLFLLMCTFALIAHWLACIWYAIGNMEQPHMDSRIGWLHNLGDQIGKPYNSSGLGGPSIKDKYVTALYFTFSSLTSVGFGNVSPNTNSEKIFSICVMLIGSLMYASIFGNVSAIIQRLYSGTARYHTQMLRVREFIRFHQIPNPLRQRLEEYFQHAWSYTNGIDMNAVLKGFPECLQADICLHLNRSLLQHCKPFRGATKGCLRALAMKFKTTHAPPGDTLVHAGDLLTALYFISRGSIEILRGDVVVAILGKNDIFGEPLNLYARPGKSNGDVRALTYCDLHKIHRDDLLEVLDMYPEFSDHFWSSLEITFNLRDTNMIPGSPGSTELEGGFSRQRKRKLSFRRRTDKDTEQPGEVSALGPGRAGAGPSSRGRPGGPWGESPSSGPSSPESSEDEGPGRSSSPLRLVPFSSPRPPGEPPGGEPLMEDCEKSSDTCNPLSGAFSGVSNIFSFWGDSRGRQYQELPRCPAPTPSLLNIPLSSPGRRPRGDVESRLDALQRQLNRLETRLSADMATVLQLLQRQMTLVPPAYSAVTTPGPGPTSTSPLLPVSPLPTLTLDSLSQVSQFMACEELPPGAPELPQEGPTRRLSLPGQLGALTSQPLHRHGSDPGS

Row | Structure (SMILES) | Potency [1] | Potency [2]
1 | Nc1ncnc(Nc2ccccc2)n1 | inactive | inactive
2 | CCCCCCCCOS(=O)(=O)O | inactive | inactive
3 | Cc1ccccc1N=O | inactive | 36.5 µM (active)
4 | N[C@@H](CCC(=O)Nc1ccc([N+](=O)[O-])cc1)C(=O)O | inactive | inactive
5 | O=C1c2ccccc2C(=O)N1CCl | inactive | inactive
6 | Cc1cccc(OCC(O)CNC(C)(C)C)c1C (configuration not stated) | inactive | inactive
